# Measurements from PubChem BioAssay (NCATS).
# Records with an inconclusive call do not appear. Values without a mark were called inactive. Calls of active or inactive are those of the source. Calls come from the whole dose curve; as a rule, active = well fitted cell-killing curve with a large enough effect; inconclusive = small, poorly fitted or top-dose-only effect; inactive = no such curve, though single readings can be large or run the other way.
# Assay: qHTS of pediatric cancer cell lines to identify multiple opportunities for drug repurposing: Primary screen for MG 63 (6-TG R) cells (AID 1347105); note: nearly all actives have a fitted effect of over 50% in size
# Settings: MG 63 (6-TG R) viability, CellTiter-Glo, 48 h; series mostly up to 46 µM; activity change, negative = cytotoxic: at the top concentration
# From the text: Drug repurposing or repositioning has been offered as a strategy for drug development in oncology programs. This approach has special potential for childhood cancers and other rare or orphan diseases, where the expected return on new drug development has been a disincentive to pharmaceuticals. […] In this project we exploit the poly-pharmacology of drugs to discover new indications via phenotypic screening of a panel of 19 well-characterized cell lines derived from solid tumors seen in children and adolescents. The goal is to identify approved drugs with previously unrecognized anticancer properties that has the potential to reveal new mechanisms and biological processes involved in carcinogenesis or drug resistance. We employed a titration-based paradigm (quantitative high-throughput screening or qHTS), where all compounds were tested at multiple concentrations for their effect on cell viability. Concentration-response curves (CRCs) were derived directly from the primary screen, and both potency and efficacy values were used to identify compounds with robust bioactivity profiles. We screened the NIH Chemical Genomics Center (NCGC) Pharmaceutical Collection (NPC) and Mechanism Interrogation Plate (MIPE) small molecule collections of approved and investigational compounds against these cell lines; and measured metabolically active cells after 48 hours of compound treatment as a proxy for cell viability. […] Assay Submitter: Nathalia J. Martinez, National Center for Advancing Translational Sciences, National Institutes of Health, Rockville, MD, USA; email: natalia.martinez@nih.gov Shen, M et al. Quantitative high-throughput phenotypic screening of pediatric cancer cell lines identifies multiple opportunities for drug repurposing. Oncotarget 2017 Dec 19;9(4):4758-4772. PMID 29435139.
# The cells were obtained from University of North Carolina (UNC), Pediatric Preclinical Testing Program (PPT), and Coriell Institute (CI). qHTS cell viability assay: Cells were assayed in growth media at a density of 500-1,000 cells/well. Five microliters of cells were dispensed into 1,536-well, white, solid-bottom, TC-treated plates (Greiner Bio One) using a multidrop dispenser and incubated at 37 degrees C, 5% CO2, under a humidified atmosphere for 5 hours. Twenty-three nanoliters of compounds and controls (neutral control DMSO or positive control bortezomib at final concentration of 2.3 µM) were subsequently transferred by Kalypsys pintool. For primary screens, the MIPE collection was tested at 11-point dilutions (final concentrations range from 0.78 nM to 46 µM) and the NPC collection at 8-point dilutions (final concentrations range from 0.59 nM to 46 µM). Compounds tested in follow-up screens were assayed at 11-point dilutions. Cells were incubated for 48 hours, followed by addition of 3 µL of CellTiter-Glo (Promega). After a 15 min incubation at room temperature, samples were analyzed for luminescence intensity using a ViewLux High-throughput CCD imager equipped with clear filters.
# % is set by controls: 0 for no effect and ±100 for the full control effect.
SMILES,"activity change, negative = cytotoxic",Potency
CN(C)C(=O)Oc1cc(OC(=O)N(C)C)cc(C(O)CNC(C)(C)C)c1 (stereo not given),-11.7%,–
C[C@H](N)[C@H](O)c1ccc(O)c(O)c1,-22.8%,–
C[C@]12CC[C@H](O)CC1=CC[C@@H]1[C@@H]2CC[C@]2(C)C(=O)CC[C@@H]12,-9.41%,–
O=C(O)c1nn(Cc2ccc(Cl)cc2Cl)c2ccccc12,–,inactive
CN1CCC(N(Cc2ccccc2)c2ccccc2)CC1,-13%,–
O=C(CCCN1CCC(n2c(=O)[nH]c3ccccc32)CC1)c1ccc(F)cc1,-23.6%,–
CCCOC(=O)Cc1ccc(OCC(=O)N(CC)CC)c(OC)c1,-21.1%,–
Cc1cccc(Cc2cnc[nH]2)c1C,-27.2%,–
COc1cc(CC#N)cc(OC)c1OC,-2.31%,–
CCC1(c2cccc(O)c2)CCCCN(C)C1 (stereo not given),-33.8%,–
COP(=O)(OC)C(O)C(Cl)(Cl)Cl (stereo not given),-13.7%,–
CN1C(=O)CN=C(c2ccccc2)c2cc(Cl)ccc21,-23.4%,–
C#C[C@]1(O)CC[C@H]2[C@@H]3CCC4=CC(=O)CCC4=C3C=C[C@@]21CC,-9.49%,–
COc1cc(N)c(Cl)cc1C(=O)NC1CN2CCC1CC2 (stereo not given),-21.7%,–
C[C@H]1CNCCc2ccc(Cl)cc21,-16.6%,–
C=CC[C@]1(O)CC[C@H]2[C@@H]3CCC4=CC(=O)CCC4=C3C=C[C@@]21C,-6.29%,–
C=CCN1CC[C@]23CCCC[C@H]2[C@H]1Cc1ccc(O)cc13,-24.9%,–
CCS(=O)(=O)C(C)(C)S(=O)(=O)CC,-16.6%,–
CC1Sc2c(C(=O)O)c(=O)c3cc(F)c(N4CCNCC4)cc3n21 (stereo not given),35.7%,–
C[C@]12CC[C@H]3[C@@H](CC=C4C[C@@H](O)CC[C@@]43C)[C@@H]1CC[C@@H]2O,-15.8%,–

SMILES,"activity change, negative = cytotoxic",Potency
CCCC[N+]1(C)[C@@H]2CC(OC(=O)[C@H](CO)c3ccccc3)C[C@H]1[C@@H]1O[C@@H]12 (stereo not given in full),-13%,–
NC(=O)CN1CCCC1=O,7.09%,–
Oc1c(Br)cc(Br)cc1Br,2.47%,–
Nc1ccccc1C(=O)OCC(O)CO (stereo not given),-3.14%,–
COc1cc(C[C@@H](C)N)c(OC)cc1Br,-9.47% [at 92.7 µM],–
C[C@]12Cc3nonc3C[C@@H]1CC[C@@H]1[C@@H]2CC[C@@]2(C)[C@H]1CC[C@]2(C)O,-16.7%,–
COc1ccc(CN2CCNCC2)c(OC)c1OC,-12.3%,–
O=c1[nH]c2cc(Cl)ccc2n1C1CCNCC1,-14.8%,–
c1ccc2nc(N3CCNCC3)ccc2c1,-5.73%,–
O=C(O)Cc1ccccc1,-13.6%,–
CCC(=O)C(CCN(C)C)(c1ccccc1)c1ccccc1,-26.5%,–
CC(C)[N+](C)(CCC(C(N)=O)(c1ccccc1)c1ccccc1)C(C)C,-12.1%,–
CNC(=O)NC(O)C(Cl)(Cl)Cl (stereo not given),-20.9%,–
C[N+](C)(C)CCOC(=O)C(O)(c1ccccc1)c1ccccc1,-27.2%,–
CCOC(C(=O)OCCN(C)C)(c1ccccc1)c1ccccc1,-21.8%,–
CC#C[C@]1(O)CC[C@H]2[C@@H]3C[C@H](C)C4=CC(=O)CC[C@]4(C)[C@H]3CC[C@@]21C,-5.85%,–
CC(=O)OC1(c2ccccc2)CCN(CCc2ccccc2)CC1,-23.8% [at 92.7 µM],–
CCOC(=O)C(c1c(O)c2ccccc2oc1=O)c1c(O)c2ccccc2oc1=O,-2.87%,–
C[C@@H]1CN(C2CCC(C#N)(c3ccc(F)cc3)CC2)CC[C@]1(C(=O)O)c1ccccc1 (stereo not given in full),-4.83%,–
CN1CCc2cc(Cl)c(O)cc2[C@H]2c3ccccc3CC[C@@H]21,-13.8%,–
